Screening data: PubChem BioAssay, National Center for Advancing Translational Sciences (NCATS)
HT1080-NT tox = kills 2HG-producing HT-1080-NT fibrosarcoma cells; HT-1080-NT fibrosarcoma viability, CellTiter-Glo ATP luminescence, 48 h; Potency, µM (doses to about 46.1 µM), for the others: top-dose activity, negative = less viability, usual class: cytotoxic; actives 1.6% (n = 360,000); AID 686970;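 further: NT is the 2HG producing partner of a matched IDH1 knockdown line; potency means the concentration at half of the fitted maximal effect; 0% = DMSO-treated cells and -100% = media-only wells without cells; nearly all actives have a fitted effect of over 55% in size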
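Compounds were tested in concentration-response format on HT-1080-NT cells for 48 hours at 37 degrees C. Cell viability came from CellTiter-Glo luminescence; curves were classified by r2, response magnitude and activity.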
IL1B secr inh = inhibitors of inflammasome signaling (IL-1 beta secretion); actives 4.7% (n = 360,000); activity change, % at 57.5 µM; THP-1 LPS/ATP IL-1B secretion, AlphaLISA, 16 h; hits give low values; in the data active means activity change below about -50%; inconclusive means mostly about -30% to -49%
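THP-1 cells pretreated 1 hr with compounds (up to 57.5 uM final), then stimulated with LPS (250 ng/mL final) plus ATP (1.25 mM final); secreted IL-1B measured by AlphaLISA after 16 hr, decreased signal indicating inhibition.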
TDP1 cell noCPT = qHTS for Inhibitors of human tyrosyl-DNA phosphodiesterase 1 (TDP1): qHTS in cells in absence of CPT. Potency, µM (doses to about 46.2 µM), for inactives: top-dose activity change, negative = growth inhibition, actives largely listed as inhibitors. AID 686978, 2013. DT40 Tdp1-/- hTDP1 cells, no CPT, ATP luminescence, 48 h. actives 15% (n = 420,000); further: potency means the concentration at half of the fitted maximal effect; nearly all actives have a fitted effect of over 55% in size
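No-CPT arm: Tdp1-/-;hTDP1 DT40 cells (400/well) plus compounds, incubated ≥48 hr at 37 °C. Readout CellTiter-Glo luminescence.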
DT40 TDP1 CPT = DT40-hTDP1 cell growth loss with CPT | chicken DT40 Tdp1-/-;hTDP1 cells + 20 nM CPT, ATP luminescence, 48 h | Potency, µM (series often up to 46.2 µM), for inactives: top-dose activity change, negative = growth inhibition, usual class: inhibitors | actives 12% (n = 420,000) | AID 686979; further: potency means the concentration at half of the fitted maximal effect; nearly all actives have a fitted effect of over 55% in size
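Cell growth measured by CellTiter-Glo luminescence after a minimum 48 h, 37 C compound exposure with 20 nM CPT in Tdp1-knockout DT40 cells stably expressing hTDP1, seeded 400/well; qHTS titration format.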
HT1080 IDH1KD tx = kills HT-1080 cells with IDH1 knockdown. HT-1080 IDH1 knockdown viability, ATP luminescence, 48 h. Potency, µM (highest dose often 46.1 µM), for inactives: at the top dose activity, negative = toxicity, most hits filed as cytotoxic. actives 2% (n = 360,000). AID 686971;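 further: potency means the concentration at half of the fitted maximal effect; 0% = DMSO wells and -100% = cell-free medium wells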
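Knockdown cells (IDH1KD HT-1080) received compounds 2 h after plating at 750 cells/well and were kept 48 h at 37 °C in 5% FBS RPMI. A CellTiter-Glo luminescence read gave % activity for curve fitting.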
ELG1 DNA repair = blocks ELG1-dependent DNA repair in HEK293T cells. HEK293T ELG1-luciferase reporter, luminescence, 16 h; DNA damage induced by 5-fluorouridine. Potency, µM (titrated, usually from 46.1 µM), without a hit: top-dose activity change, negative = inhibition, most hits filed as inhibitors. actives 2.3% (n = 330,000). AID 504467; further: potency means the concentration at half of the fitted maximal effect; nearly all actives have a fitted effect of over 55% in size
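Overnight (16 hr) co-exposure of 2,000 cells/well to 5-fluorouridine and compound at 37 °C preceded detection. Luciferase was quantified via ONE-Glo luminescence; loss of signal denotes inhibition.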
Starred values were filed as active, the others as inactive; ? = inconclusive; . = not tested or not shown; [ ] = dose if it differs, or a comment. In the library only some 19% were active in any assay of this set; here they are far more common. Unless noted, the call rests on the fitted dose curve; in most records, active means well fitted curve in the direction sought with a large enough effect; inconclusive means small, poorly fitted or top-dose-only effect, or another doubt; inactive means no such curve, though single readings can be large; an effect the other way counts as inactive or inconclusive. Unless noted, on the % scale 0 is the no-effect control and ±100 the full control effect.

SMILES	HT1080-NT tox	IL1B secr inh	TDP1 cell noCPT	DT40 TDP1 CPT	HT1080 IDH1KD tx	ELG1 DNA repair
Cc1cc(C(=O)NC(C)CCC(C)C)c2ccccc2n1 (stereo unspecified)	0.0%	18.8	7.6%	-2.8%	-11.0%	5.8%
O=C(NNC(=O)C1CCC1)c1cccc(Cl)c1	-1.5%[9.24 µM]	-7.3	9.9%	-1.2%	6.7%	?
CC(=O)c1c(C)[nH]c(C(=O)OCC(=O)NCCc2ccc(F)cc2)c1C	-22.3%	48.3	23.1µM*	?	-11.2%	20.6µM*
Cc1ccc2c(c1)c1nnc(SCC(=O)Nc3ccc(N(C)C)cc3)nc1n2CC(=O)O	1.3%	4.9	4.6%	0.2%	3.0%	11.4%
Oc1cccc(C(Nc2ccccn2)c2ccc3cccnc3c2O)c1Cl (stereo unspecified)	.	.	3.26µM*	0.651µM*	.	.
CCOc1ccc(NC(=O)c2cc(S(=O)(=O)N3CCOCC3)ccc2F)cc1	.	.	?	-5.5%	.	.
COc1ccc(C2CC(c3cccc(Br)c3)=NN2c2ccc(S(N)(=O)=O)cc2)cc1 (stereo unspecified)	?	0.0	?	25.9µM*	?	-15.2%
C=CCC1(CC=C)CCCN1C(=O)C1CCC(=O)N(CCc2ccc(Cl)cc2)C1 (stereo unspecified)	4.3%	0.0	13µM*	18.4µM*	-0.3%	-13.9%
O=C(CCc1nc2ccccc2c(=O)[nH]1)N1CCN(S(=O)(=O)c2cccc(F)c2)CC1	-6.3%	0.0	-14.3%	?	-5.7%	2.6%
O=C1NC(C2CC3C=CC2C3)Nc2ccccc21 (stereo unspecified)	0.5%	27.9	?	-9.8%	3.3%	.
O=C1CC(c2ccco2)CC(O)=C1C=Nc1ccc(Br)cc1 (stereo unspecified)	-11.7%	-10.2	-28.5%	-24.5%	-15.9%	-1.1%
CN1CCN(c2nc3c(c(=O)n(C)c(=O)n3C)n2Cc2ccccc2)CC1	-2.8%	-6.2	11.5%	-9.7%	-2.7%	12.4%
COC(=O)c1ccccc1NC(=O)C1CCCN(S(C)(=O)=O)C1 (stereo unspecified)	-5.2%	20.4	-2.0%	-0.6%	0.6%	-3.2%
COc1ccc(-n2c(=O)c3c(C)c(C)sc3n(CC(=O)NCc3ccc(C)cc3)c2=O)c(OC)c1	.	.	-14.2%	-4.7%	.	.
CC1CCN(C(=O)C(C)OC(=O)CSc2ccc([N+](=O)[O-])cc2)CC1 (stereo unspecified)	-3.7%	-7.4	?	?	0.2%	16.9%
CCOC(=O)C1CCN(C(=O)Nc2c(-c3ccccc3)noc2C)CC1	-0.4%	15.0	0.0%	12.3%	-2.2%	0.2%
NC(=O)c1c(NC(=O)c2cccs2)sc2c1CCCCCC2	?	-84.5*	?	?	-3.8%[9.24 µM]	?
CCC(=O)N1CCc2cc(CNS(=O)(=O)c3ccc(NC(=O)CC(C)C)cc3)ccc21	.	.	18.4µM*	20.6µM*	.	.
C[C@]12CC[C@@H]3c4ccc(O)cc4CC[C@H]3[C@@H]1CC[C@@H]2OC(=O)CCC(=O)O	-34.0%	2.6	1.4%	0.731µM*	-8.4%	12.5%
O=Cc1ccc(N2CCCC2)c([N+](=O)[O-])c1	-2.9%	-0.4	-22.9%	-7.4%	-8.1%	5.0%
CC(=O)N1CCCc2cc(S(=O)(=O)NCc3ccc(N(C)C)cc3)ccc21	.	.	20.6µM*	?	.	.
O=[N+]([O-])c1ccc(Sc2ccccn2)nc1	5.5%	9.5	12.0%	-0.8%	-15.9%	6.5%
Cc1ccnc(NS(=O)(=O)c2ccc(NC(=O)c3cc(=O)c4ccc(C)c(C)c4o3)cc2)n1	.	.	?	-25.4%	.	.
O=C(c1cccc(Cl)c1)N1CCN(c2ccc3c(c2)C2CC3CCN2C(=O)OCc2ccccc2)CC1 (stereo unspecified)	?	-29.0	14.6µM*	?	?	.
CNC(=O)COC(=O)c1c2c(nc3ccccc13)CCC2	-0.3%	19.7	?	?	-0.8%	-6.6%
SMILES	HT1080-NT tox	IL1B secr inh	TDP1 cell noCPT	DT40 TDP1 CPT	HT1080 IDH1KD tx	ELG1 DNA repair
C#CC[N+](C)(C)CC#Cc1ccc(Cl)cc1	?	-66.8*	-28.7%	-10.7%	?	15.4%
Fc1ccc(Br)cc1C1C=C(c2ccc(Br)s2)Nc2ncnn21 (stereo unspecified)	1.3µM*	-11.1	0.651µM*	0.92µM*	1.16µM*	0.5%
O=C(CN1C2CCCC1CC(NC(=O)c1ccccc1)C2)Nc1ccccc1 (stereo unspecified)	10.0%	8.9	?	?	1.5%	-4.4%
CCCc1cc(=O)[nH]c(SCc2nc(-c3ccc(C)cc3)no2)n1	.	.	-17.5%	-17.5%	.	.
CCCCCCCCOC(=O)C[N+](C)(C)C/C=C(/C)Cl	-4.3%	-17.8	10.3µM*	16.4µM*	-14.0%	0.1%
CCCCn1nc(NC(=O)c2cccs2)c2cc3cc(OC)ccc3nc21	?	3.9	23.1µM*	18.4µM*	?	?
Cn1ccnc1SCC(=O)c1cccc(C(F)(F)F)c1	0.5%	-7.4	-21.4%	-1.9%	9.7%	?
C[C@@]12CCC=C[C@H]1[C@H](c1ccc3ccccc3c1/C=C/c1ccccc1)N(Cc1ccccc1)C2=O	-2.1%	38.0	?	2.06µM*	-1.5%	-2.5%
Cc1ccc(NS(=O)(=O)c2ccc(OCC(=O)NCc3ccccn3)cc2)cc1	0.0%	11.2	4.61µM*	3.66µM*	2.0%	.
CCN(CC(=O)Nc1ccc2c(c1)OCCO2)C(=O)/C=C/c1cc(Br)ccc1OC	5.0%	?	?	?	-0.5%	.
